# This excerpt belongs to a sample that is enriched for hits.
# Pf Dd2 growth = blocks in vitro growth of P. falciparum Dd2. P. falciparum Dd2 growth, SYBR Green, 72 h. hit rate 4.3% among 120,000. Potency, µM (doses to about 28.9 µM), for the others: at the top dose activity, negative = inhibition, usual class: inhibitors; active = well fitted inhibition curve with a large enough effect;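 note: plate controls were DMSO vehicle for no effect and reference drug for full effect; nearly all actives have a fitted effect of over 65% in size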
#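 Infected erythrocytes (Dd2, 0.3% parasitemia, 2.5% hematocrit final) are added to compound in RPMI-1640/Albumax II medium, grown 72 h at 37C in low oxygen, then lysed with saponin/Triton-X containing SYBR Green and read by fluorescence.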
# Active calls of the source: *; i = inactive; [ ] = another dose, or the depositor's remark. Potency is the fitted concentration of half-maximal effect.
SMILES,Pf Dd2 growth
CCc1cc(NC(CCO)c2ccccc2)n2nc(C)c(C)c2n1 (stereo not given),-29%
CCOc1ccc(NC(=O)NCCCN2CCN(c3ccc(F)cc3)CC2)cc1,i
CC(C)CNC(=O)C1COC2(CCN(C(=O)c3ccc(F)cc3)CC2)N1C(=O)c1ccccc1 (stereo not given),-23%
COc1ccccc1-c1ncc2c(n1)OCCN(Cc1ccc(F)cc1F)C2=O,i
COc1ccc(Cl)cc1C(=O)N1CCCN(c2cc(-c3ccc(Br)cc3)[nH]n2)CC1,-21%
COc1ccccc1-c1[nH]nc2ncc(C(=O)N3CCNC(=O)C3)nc12,-15%[44.1 µM]
CS(=O)(=O)N1CCC(OC2CCN(C(=O)Nc3c(F)cccc3F)CC2)CC1,i
O=[S+]1([O-])NC2(CCN(Cc3cccc4ccccc34)CC2)CNc2ccccc21,-12%
O=C(NCC1CCN(c2cc(-c3ccccc3)[nH]n2)CC1)c1ccc[nH]1,-25%
O=[S+]1([O-])NCC2(CCN(Cc3cccc4ccccc34)CC2)Nc2ccccc21,i
O=S(=O)(c1ccccc1C(F)(F)F)N1CCC(C2CCNC2)CC1 (stereo not given),i
Cc1cccc(NC(=O)Cn2cccc2-c2nc(-c3ccc(F)cc3)no2)c1C,-14%
Cc1ccc(NC(=O)C2N(C(C)C)C(=O)C23CCCC3)cc1 (stereo not given),0%
O=C(NCc1ccccc1)c1ccc(CSc2nc3cccnc3n2Cc2ccccc2F)cc1,3%
COc1ccccc1NC(=O)CC1CCCN(c2cnn(C)c(=O)c2)C1 (stereo not given),i
OCC1CN(c2ncccn2)CC12CCN(Cc1ccco1)CC2 (stereo not given),i
O=C(NCc1csc(-c2cnccn2)n1)[C@H]1CCC[C@H](O)C1,-11%
CC(C)C(=O)N1CCc2[nH]nc(C(=O)NCCCc3ccccc3)c2C1,i
Cc1ccc(N2CCN(c3nc4ccc(C(=O)c5ccccc5)cc4n4cnnc34)CC2)c(C)c1,15%
O=c1[nH]c(N2CCOCC2)nc2c1CCN(Cc1ccc(F)c(Br)c1)CC2,-10%[5.79 µM]
Cc1c(Cl)cccc1NC(=O)Cn1cc2c(n1)CCCC2,2%
O=C(c1ccc(F)c(F)c1)N1CCC[C@H]1c1nc(-c2ccccc2Cl)no1,-26%
O=C(c1ccc(Cl)cn1)N1CCCCC12Cc1ccccc1NC2=O (stereo not given),-23%
Cc1nc([C@H]2CCN(CC(C)C)C[C@H]2NC(=O)C2CCOCC2)n[nH]1,33%
c1ccc(-c2cnc3n[nH]c(-c4ccc5c(c4)OCO5)c3n2)cc1,35%[44.1 µM]
SMILES,Pf Dd2 growth
O=C(CN1C(=O)NC2(CCOCC2)C1=O)NC1CCc2ccccc21 (stereo not given),60%
CN1CCC([C@@H]2CN(C(=O)CCCc3c[nH]c4ccccc34)C[C@H]2C(N)=O)CC1,15%
CN1C(=O)CC(C(=O)O)C12CCN(Cc1cnn(C)c1)CC2 (stereo not given),-2%
O=C(Nc1ccc2c(N3CCOCC3)ncnc2c1)c1ccc(F)c(Cl)c1,2.5µM*
CC(C)CNC(=O)CCC[C@@H]1[C@H]2CCCN3CCC[C@@H](CN1C(=O)c1cccnc1)[C@@H]23,i
CCCn1c(C)cnc1CC1CCCN(C(=O)CCOC)C1 (stereo not given),-12%
COc1cccc(NC(=O)c2ccc3c(c2)NC(C)(COCCN(C)C)CO3)c1 (stereo not given),-9%[44.1 µM]
COc1ccc(OC)c([S+](=O)([O-])c2nnn3c2nc(N2CCOCC2)c2ccccc23)c1,-21%
Cc1ccc(C(=O)N2CCC3(CC2)NC(=O)c2ccccc2O3)cc1,i
O[C@@H]1C[C@@H](c2nc(-c3ccc4c(c3)OCO4)no2)N(Cc2ccccc2)C1,i
Cc1nn2c(c1-c1ccccc1N1CCCC1)N(C(=O)c1ccc(F)cc1)CCC2,-25%[44.1 µM]
Cc1nc(SCC(=O)Nc2ccc(C)c(Cl)c2)cc(-c2ccccc2)n1,2%
CC(C)NC(=O)N[C@H]1CCN2C(=O)c3cc(-c4ccsc4)ccc3NC(=O)[C@@H]2C1,13µM*
O=C(N1CCN(C/C=C/c2ccccc2)CC1)C12CNCC1CNC2 (stereo not given),-22%
COc1ccc(CN2CCC3(Cc4ccccc4NC3=O)C2)cc1 (stereo not given),10µM*
CCNC(=O)c1c(C)oc2c1CN(Cc1sccc1C)CC2,11µM*
COc1ccc(C(=O)N2CCCCCCNC(=O)[C@@H]3C[C@@H](c4nc(-c5cnccn5)no4)C[C@@H]32)cc1,i
Cc1ccc(S(=O)(=O)N2CCC(n3cnnc3C(C)C)CC2)cc1F,i
CC(=O)N1CCN(C(=O)c2cnc(-c3cccnc3)nc2)CC(O)C1 (stereo not given),-10%
COc1ccc(Cl)cc1-c1ccc2c(c1)C(=O)N1CCN(C(=O)CN)C[C@H]1C(=O)N2,i
CN1C(=O)C2(c3ccccc31)N(c1ccc(Br)cc1)C(=O)CS2(=O)=O (stereo not given),-18%
CS(=O)(=O)N1CCn2cc(C(=O)Nc3ccc(Cl)cc3Cl)nc2C1,-4%
COc1ccc(C(=O)Nc2nc3c(s2)C[C@@H]2[C@](C)(CO)[C@H](O)CC[C@@]2(C)[C@@H]3CC(=O)NCCNC(C)=O)cc1,i
Cc1ccc2nc(C3CCN(CC4CCCC4)CC3)[nH]c(=O)c2c1,11%[44.1 µM]
COC(=O)c1ccc(Cl)cc1NC(=O)N1CCC(CN2CCCC2)CC1,-1%
SMILES,Pf Dd2 growth
COc1ccc(-c2ccc3nc(-c4cc(F)cc(F)c4F)oc3c2)c(OC)c1OC,-6%
CCN(CC)C(=O)C[C@@H]1c2nc(NC(=O)c3ccc(F)cc3)sc2C[C@@H]2[C@](C)(CO)[C@H](O)CC[C@]21C,-12%
CC(=O)N1C(=O)COC[C@@H]1[C@H](O)c1ccc(NC(=O)C2CCC2)cc1,23%[44.1 µM]
COCc1cc(NCC(O)COc2ccc(Cl)c(C)c2)ncn1 (stereo not given),-3%
CCOc1ccc(C(=O)Nc2c(C)nc(Nc3ccccc3)nc2Nc2ccccc2)cc1OCC,13µM*
COCC(=O)Nc1ccc(-c2noc([C@@H]3CCCN3Cc3ncc[nH]3)n2)cn1,-23%[44.1 µM]
O=C(COc1ccccc1)NCC(=O)N1CCCCCNC(=O)CC1c1ccccc1 (stereo not given),-17%
CCCCN1C(=O)C(O)(c2c(C)[nH]c3ccccc23)c2ccccc21 (stereo not given),-9%
COc1cc(CN2CCC3(CCNCC3)C2)cc(OC)c1OC,-4%
Cc1ccccc1Cn1cc(-c2ccncc2)cc1C(=O)N(C)Cc1ccco1,3.5µM*
Cc1ccc(CSc2nc3cccnc3n2Cc2ccc(C(=O)NC3CCCCC3)cc2)cc1,-16%
c1ccc2ncc(CN3CC[C@H](c4nc5ccccc5[nH]4)C3)cc2c1,11µM*
CC1CCCCN1C(=O)CSc1nc(-c2ccccc2)no1 (stereo not given),10µM*
CCCS(=O)(=O)N1CCC(N2CC(OCC3CC3)C23CCOCC3)CC1 (stereo not given),i
O=C1CCCN1CCCN1C(=O)[C@H]2CN(Cc3cccc(Cl)c3)C[C@H]2C1=O,-3%
Cc1cccc(CN2C(=O)c3ccccc3S(=O)(=O)c3ccc(C(=O)NC4CCCCC4)cc32)c1,-4%
COc1cc(-c2oc3ccc(C)cc3c(=O)c2O)cc(OC)c1OC,13µM*
Cc1cn2nc(C(=O)NC3CCc4ccccc43)cc2c(N2CCCC2)n1 (stereo not given),5.6µM*
Cc1ccc(-c2cc3c(=O)n(CCNC(=O)Cc4c[nH]c5ccccc45)ccn3n2)c(C)c1,10µM*
O=C1N(c2ccccc2)c2ccccc2C12CCN([S+](=O)([O-])c1ccccc1)C2 (stereo not given),7.9µM*
Cc1onc(-c2cnn(C)c2NCCc2ccccc2)c1C(=O)NCc1ccccc1,-10%[44.1 µM]
Cc1cc(Cn2cc3c4c(cccc42)[C@H](CC(C)C)N[C@H](C(=O)NCc2cncn2C)C3)no1,11µM*

# Screens: PubChem BioAssay, National Center for Advancing Translational Sciences (NCATS)
